# The list is not random: actives were taken first. Their share in the collection is about 19%.
# DT40 TDP1 CPT – DT40-hTDP1 cell growth loss with CPT; AID 686979; Potency, µM (doses to about 46.2 µM), most hits filed as inhibitors; actives 12% (n = 420,000); chicken DT40 Tdp1-/-;hTDP1 cells + 20 nM CPT, ATP luminescence, 48 h; further: nearly all actives have a fitted effect of over 55% in size
#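 Cell growth measured by CellTiter-Glo luminescence after a minimum 48 h, 37 C compound exposure with 20 nM CPT in Tdp1-knockout DT40 cells stably expressing hTDP1, seeded 400/well; qHTS titration format.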
# IL1B secr inh – inflammasome signaling inhibition, IL-1 beta readout; activity change, % at 57.5 µM; actives 4.7% (n = 360,000); THP-1 LPS/ATP IL-1B secretion, AlphaLISA, 16 h; active compounds read low; in the data active means activity change below about -50%; inconclusive means mostly about -30% to -49%
#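 THP-1 cells pretreated 1 hr with compounds (up to 57.5 uM final), then stimulated with LPS (250 ng/mL final) plus ATP (1.25 mM final); secreted IL-1B measured by AlphaLISA after 16 hr, decreased signal indicating inhibition.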
# HT1080 IDH1KD tx – HT-1080 IDH1 knockdown cell toxicity (counter line); HT-1080 IDH1 knockdown viability, ATP luminescence, 48 h; AID 686971; actives 2% (n = 360,000); Potency, µM (highest dose often 46.1 µM), usual class: cytotoxic
#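 Luminescent ATP read-out (CellTiter-Glo, 10 min at room temperature) after 48 h compound exposure at 37 °C gave viability of IDH1-knockdown HT-1080 cells. Activity was normalised to DMSO and cell-free wells, then fitted as concentration-response curves.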
# HT1080NT lethal – kills 2HG-producing HT-1080-NT fibrosarcoma cells | HT-1080-NT fibrosarcoma viability, CellTiter-Glo ATP luminescence, 48 h | Potency, µM (series often up to 46.1 µM), usual class: cytotoxic | actives 1.6% (n = 360,000) | AID 686970;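 further: NT is the 2HG producing partner of a matched IDH1 knockdown line; nearly all actives have a fitted effect of over 55% in size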
#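 Viability by CellTiter-Glo luminescence after 48 h compound exposure at 37C of HT-1080-NT cells (750/well, RPMI, 5% FBS). % activity scaled between DMSO wells and medium-only wells, then curve-fitted and categorized by curve class.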
# TDP1 cell noCPT – qHTS for Inhibitors of human tyrosyl-DNA phosphodiesterase 1 (TDP1): qHTS in cells in absence of CPT. DT40 Tdp1-/- hTDP1 cells, no CPT, ATP luminescence, 48 h. Potency, µM (doses to about 46.2 µM), actives largely listed as inhibitors. actives 15% (n = 420,000); further: nearly all actives have a fitted effect of over 55% in size
#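 Readout: luminescence from CellTiter-Glo after 30 min in the dark at RT. Cells: DT40 Tdp1-/- with stable hTDP1, 400/well. Exposure: compounds alone, ≥48 hr, 37 °C.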
# A number is an active result; 0 = inactive; ? = inconclusive; - = not tested or not shown; [ ] = dose if it differs, or a comment. Unless noted, the call rests on the fitted dose curve; in most records, active means well fitted curve in the direction sought with a large enough effect; inconclusive means small, poorly fitted or top-dose-only effect, or another doubt; inactive means no such curve, though single readings can be large; an effect the other way counts as inactive or inconclusive.
SMILES,DT40 TDP1 CPT,IL1B secr inh,HT1080 IDH1KD tx,HT1080NT lethal,TDP1 cell noCPT
Cc1ccc(NC(=O)Nc2c(C)n(C)n(-c3ccccc3)c2=O)c(Cl)c1,0,-,-,-,0
CCN(CC)c1c([N+](=O)[O-])c(=O)n(C)c2ccccc12,0,0,0,0,?
Cc1cc(C)nc(N2CCC(C(=O)NCCc3ccccc3)CC2)n1,8.2µM,0,0,0,9.2µM
COc1cc(N(C)C)c(OC)cc1/C=C1\C=Cc2ccccc21,?,-,-,-,12.6µM
Cc1ccc(CN2C[C@H](Sc3ccccn3)C[C@H]2C(=O)Nc2ccc3sc(C)nc3c2)c(C)c1,0[9.04 µM],-,-,-,0
CC(=O)Nc1ccc(NC(=O)C(C)Sc2n[nH]c(-c3ccc(C)cc3)n2)cc1 (stereo unspecified),0,0,0,0,0
O=C(NCc1cccs1)c1noc2c1CCCC2,?,0,17.8µM,?,?
CCOC(=O)c1nn(-c2ccc(F)cc2)c(-c2ccccc2)c1C(=O)c1ccccc1,?,0,0,0,16µM
COc1ccc(C)cc1Nc1c2c(nc3ccccc13)CCC2,3.26µM,-82.5,1.16µM,?,2.59µM
Clc1cncc(Cl)c1NNc1c2ccccc2nc2ccccc12,?,0,0,0,?
c1ccc(CC2CCN(C3=Nc4cccc5cccc3c45)CC2)cc1,?,0,20.6µM,?,9.2µM
COc1ccccc1OCC(=O)Nc1cc(S(=O)(=O)N2CCOCC2)ccc1N1CCCCC1,18µM,-55,0,0,15µM
COC(=O)COc1cccc2c(=O)n(CC(=O)NCc3ccc(F)cc3)ccc12,1.03µM,0,3.66µM,?,1.16µM
COC(=O)[C@@H](NC(=O)Nc1ccc(OC(F)(F)F)cc1)C(C)C,0,0,0,0,0
CC(=O)/C(=N/Nc1cccc(C)c1)N1CCOCC1,6.51µM,0,?,0,?
NC(=O)/C(=C\c1cccnc1)NC(=O)c1ccccc1,0,0,0,0,0
CCc1ccc(NS(=O)(=O)c2c(C(=O)N3CCOCC3)c(C)n(C)c2C)cc1,0,0,0,0,0
COc1ccc(/C=C2\SC(N3CCCCC3)=NC2=O)cc1,11.6µM,0,0,0,?
COc1cc(-c2cc3nc(NCCc4ccncc4)ccn3n2)cc(OC)c1OC,18µM,-58,0,0,18µM
COc1ccc(N2CCN(C(=O)c3ccc4c(=O)n(CCc5ccc(OC)c(OC)c5)c(=O)[nH]c4c3)CC2)cc1,15µM,0,0,0,16µM
Cc1c(C(=O)N/N=C/c2cccs2)nc2ccccn12,0,0,0,0,?
Cc1ccc(C23CC4CC(CC(NC(=O)NCCN(C)C)(C4)C2)C3)cc1,?,0,?,20.6µM,23.1µM
COC(=O)c1ccc2c(=O)sc(N3CCC(C(N)=O)CC3)nc2c1,0,0,0,0,0
O=C1C(O)=C(O)C(=O)C(O)=C1O,0,-,-,-,0
COc1ccc(NC(=O)CN2C(=O)/C(=C3\SC(=S)N(CCC(=O)O)C3=O)c3ccccc32)cc1,0,0,0,?,0
SMILES,DT40 TDP1 CPT,IL1B secr inh,HT1080 IDH1KD tx,HT1080NT lethal,TDP1 cell noCPT
O=C(NCc1ccncc1)[C@@H]1CCCN1C(=O)[C@@H]1CCCN1C(=O)c1cccc2ccccc12,0,-102.7,0,0,0
CCOC(=O)c1ccc(NC(=O)c2c(NCc3cccc(OC)c3OC)sc3c2CCC3)cc1,15µM,-,-,-,21µM
COCC(=O)N(C)C[C@@H]1Oc2cc(-c3ccc(F)cc3)ccc2S(=O)(=O)N([C@H](C)CO)C[C@H]1C,?,?,0,0,?
Cc1ccc(OCC(=O)NC(=S)Nc2ccccn2)c(Br)c1,0,0,0,0,0
COc1ccc(NC(=O)N2CCc3c([nH]c4ccc(OC)cc34)C2c2ccc(OC)cc2)cc1 (stereo unspecified),?,-,-,-,21µM
Nc1c(C(=O)N2CCCC2)sc2nc(-c3ccccc3)ccc12,0,?,0,0,0
C=CCNc1oc(Cc2cccc3ccccc23)nc1C#N,0,0,0,0,0
Cc1ccc(C)c(C(=O)Nc2cc(C)nn2-c2nc(C)cc(C)n2)c1,3.3µM,0,0,0,5.2µM
Cc1nn(C(C)C(=O)N2CCN(c3ccc(F)cc3)CC2)c(=O)c2c1sc1ccccc12 (stereo unspecified),0,-,-,-,0
NC(Cc1cc(I)c(Oc2cc(I)c(O)c(I)c2)c(I)c1)C(=O)O (stereo unspecified),0,-,-,-,0
Cc1ccc2nc(-c3ccc(N4CCOCC4)cc3)c(Nc3ccccc3C)n2c1,16µM,-,-,-,18µM
CC(C)c1ccc(NC(=O)c2cc3c(=O)n(C)c4ccccc4c3n2C)cc1,?,0,0,0,?
Cc1cccc([C@@H]2[C@@H]3C(=O)N(Cc4ccccc4)C(=O)[C@@H]3[C@]3(Cc4ccc(Cl)cc4)C(=O)N(c4ccc(Br)cc4)C(=O)N23)c1,0,0,0,0,?
O=C(CN1C(=O)C2CCCCN2c2ccc(C(=O)N3CCCC3)cc21)NCc1ccc(F)cc1 (stereo unspecified),0,-,-,-,0
Cc1cc(Br)c(OCc2ccc(C(=O)N/N=C3\CC4CC=CC34)cc2)c(Br)c1 (stereo unspecified),0,0,?,0,15µM
COc1cccc(-c2cc(NC(C)=O)c3ncc(-c4ccc(OC)c(OC)c4)n3c2)c1,?,-81,0,0,21µM
CCS(=O)(=O)Nc1cccc(C2=NN(C(=O)c3ccco3)C(c3ccco3)C2)c1 (stereo unspecified),4.6µM,0,?,?,2.6µM
NC(CC(=O)NC(c1ccccc1)(c1ccccc1)c1ccccc1)C(=O)O (stereo unspecified),0,0,0,0,0
COCCCNc1nc(NCc2ccccc2OC)c2cnn(C)c2n1,?,-,-,-,23µM
Cc1onc(-c2ccccc2)c1CNC(=O)Nc1ccc(F)cc1F,?,0,0,0,?
Cc1ccc(S(=O)(=O)N2CCCCC2)cc1NC(=O)Cn1cnnn1,0,0,0,0,0
CCC1(c2ccccc2)NC(=O)N(CC(=O)N2CC(=O)Nc3ccccc32)C1=O (stereo unspecified),0,0,0,0,?
O=C(O)c1ccc(N2C(=O)CC(N3CCC(c4nc5ccccc5[nH]4)CC3)C2=O)cc1 (stereo unspecified),0,0,0,0,0
Oc1cc(CNCc2ccccc2)c(O)cc1CNCc1ccccc1,?,0,0,0,13µM
CC(=O)Nc1cc(-c2cccc(NS(C)(=O)=O)c2)cn2c(-c3cccc(C(F)(F)F)c3)cnc12,18µM,0,?,?,18µM
COc1ccc(N=C2NC(=O)/C(=C/C=C/c3ccccc3)S2)cc1,0,0,0,0,?
O=C(Cc1cccc(NC(=O)C2CCCN(C(=O)CCc3ccccc3)C2)c1)Nc1ccc(C(=O)N2CCOCC2)cc1 (stereo unspecified),?,0,0,0,?
OC(CN1C2=NCCCN2c2ccccc21)c1ccc2c(c1)OCO2 (stereo unspecified),0,0,0,0,0
CN(C)S(=O)(=O)c1cccc(NC(=S)NN=C(Cc2ccccc2)Cc2ccccc2)c1,5.8µM,0,0,0,5.2µM
